The values below come from PubChem BioAssay (NCI).

A short description of assay [1]: NCI Yeast Anticancer Drug Screen. Data for the rad50 strain (AID 155).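 Further: 0% = growth of vehicle-only cultures of the same strain.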 As to conditions: S. cerevisiae rad50 strain growth inhibition; at 50.0 µM; stronger effect = higher value. In a few lines:
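Relative growth inhibition (compound vs vehicle) was measured in yeast with a defined repair-gene alteration.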

Assay [2] can be described thus: NCI Yeast Anticancer Drug Screen. Data for the mec2-1 strain (AID 157). Particulars: S. cerevisiae mec2-1 strain, at 50.0 µM, stronger effect = higher value. In a few lines: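 Using mec2-1 yeast: add compound, measure growth, express inhibition versus vehicle-treated cultures.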
Assay [3] in a line: NCI Yeast Anticancer Drug Screen. Data for the sgs1 mgt1 strain (AID 161).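 Further: 0% = growth of cultures given vehicle only.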 Particulars: S. cerevisiae sgs1 mgt1 strain, at 50.0 µM, stronger effect = higher value. The essentials: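 Percent growth inhibition was derived by comparing compound-exposed mutant yeast with vehicle-exposed cultures. The strain carries alterations in DNA damage repair.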
A short description of assay [4]: NCI Yeast Anticancer Drug Screen. Data for the cln2 rad14 strain (AID 165).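 Further: 0% = growth equal to vehicle treated cultures.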 Particulars: S. cerevisiae cln2 rad14 strain, at 50.0 µM, stronger effect = higher value. In a few lines: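 Yeast strain cln2 rad14, bearing defects in cell cycle control and DNA repair, serves as the test system; values reflect growth inhibition compared with vehicle.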
Assay [5] in a line: NCI Yeast Anticancer Drug Screen. Data for the bub3 strain (AID 167). As to conditions: S. cerevisiae bub3 mutant strain, at 50.0 µM, stronger effect = higher value. In a few lines: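 Screening used yeast with an engineered genetic alteration affecting cell cycle control. Compound-exposed cultures were compared with vehicle cultures, and reduced growth was taken as inhibition.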
A short description of assay [6]: NCI Yeast Anticancer Drug Screen. Data for the mlh1 rad18 strain (AID 175). As to conditions: S. cerevisiae mlh1 rad18 strain growth inhibition; at 50.0 µM; stronger effect = higher value. The essentials:
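Steps: expose repair-defective yeast to compound; measure growth; express inhibition against vehicle-treated controls.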

This is part of a sample that, as a whole, favours compounds with a hit. Of some 79,000 tested, about 15% had one in any assay. Unmarked numbers belong to inactive results. Activity calls are given as the source filed them. No stated cut-off is given here; in the data, active means growth inhibition above about 70%; inactive means the rest.

As to `CC1CC2=Cc3c(O)c(O)cc(O)c3C(=O)C2=CO1` (configuration not stated), the growth inhibition in assay [1] is -5.5%; in assay [2], -31.7%; in assay [3], -19.7%; in assay [4], -11.6%; in assay [5] it was -5.7%; in assay [6] it was -19.1%.

Regarding `CN1CCOc2c1cnn(CCO)c2=O`, the growth inhibition in assay [1] is -52.2%; in assay [2], -15.4%; in assay [3] it was -22.4%; in assay [4] it was -10.4%; in assay [5], -4.2%; in assay [6], -7.6%.

Turning to `CN(C)C(=O)Nc1cccc2c(NC(=O)N(C)C)cccc12`, the growth inhibition is -1.4% in assay [1]; 4.4% in assay [2]; 10.7% in assay [3]; 11.9% in assay [4]; -4.45% in assay [5]; -1.55% in assay [6].

`CCC(C)OC(=O)CC(c1ccccc1)N1CCCCC1` (configuration not stated): the growth inhibition was 7.5% in assay [1]; -10.4% in assay [2]; 3% in assay [3]; -26.4% in assay [4]; -0.65% in assay [5]; -4.5% in assay [6].

Turning to `Cc1nn(-c2ccc(Cl)cc2)c2c1c(=O)[nH]c1ccccc12`, the growth inhibition in assay [1] was 6%; in assay [2], -3.45%; in assay [3], 1%; in assay [4], -24.6%; in assay [5], -2.05%; in assay [6] it was -5.05%.

As to `O=C(O)/C(Br)=C(\Br)c1ccccc1`, the growth inhibition in assay [1] is 23.9%; in assay [2] it was 15.8%; in assay [3] it was 14.6%; in assay [4] it was 14.4%; in assay [5], 1.55%; in assay [6] it was 12.5%.

Turning to `CCC(C)C(C)/C(C)=N/Nc1ccc([N+](=O)[O-])cc1[N+](=O)[O-]` (configuration not stated), the growth inhibition in assay [1] was 13.7%; in assay [2] it was -10%; in assay [3], 0.25%; in assay [4], -34.9%; in assay [5], 6.6%; in assay [6], -26.4%.

For `C/C(=N\n1cc(-c2ccccc2)nc1N)c1ccccc1`, the growth inhibition in assay [1] is -2.8%; in assay [2], 4.2%; in assay [3] it was 6%; in assay [4] it was 13.5%; in assay [5], 20.6%; in assay [6], 13.1%.

`CCCCN=C1NS(=O)(=O)c2ccccc21`: the growth inhibition was 15.5% in assay [1]; -11.5% in assay [2]; 13.2% in assay [3]; -8.15% in assay [4]; 0% in assay [5]; -0.6% in assay [6].

Take `CC(C)=CCc1c(C)cc2cc3c(c(O)c2c1O)C(O)=CC(=O)C3(CC=C(C)C)C/C=C(\C)CO` (configuration not stated): the growth inhibition was 54.6% in assay [1]; 37% in assay [2]; 52.5% in assay [3]; 47.2% in assay [4]; 48.9% in assay [5]; 46.1% in assay [6].

Regarding `COC(=O)[C@H]1C=C[C@@H](C)n2c(=O)c3cc4ccccc4cc3c(=O)n21`, the growth inhibition in assay [1] was -21.2%; in assay [2], -1.55%; in assay [3] it was -18.9%; in assay [4], -7.95%; in assay [5], -24%; in assay [6] it was -18.2%.

Consider `COc1cc2c(c(OC)c1OC)-c1ccc(OC)c(=O)cc1C(NC(=S)Nc1ccccc1)CC2` (configuration not stated), for which the growth inhibition in assay [1] was 96.5% (active); in assay [2], 96.8% (active); in assay [3], 96.8% (active); in assay [4] it was 93.5% (active); in assay [5], 95.6% (active); in assay [6] it was 96.5% (active).

For `COc1ccc(C2OCC(C)O2)cc1OC` (configuration not stated), the growth inhibition was -13.4% in assay [1]; 16.1% in assay [2]; -8.2% in assay [3]; -31.4% in assay [4]; -31.4% in assay [5]; -7.3% in assay [6].

For the molecule `CCOc1ccc(N=Nc2c(C)nc(N)nc2-c2ccccc2)cc1`, the growth inhibition in assay [1] was 20.1%; in assay [2], -14.7%; in assay [3] it was 4.1%; in assay [4] it was -4.75%; in assay [5], 35.4%; in assay [6] it was 24.4%.

In the case of `O=C1/C(=C/c2ccccc2)N=C2Sc3c(nc[nH]c3=O)N12`, the growth inhibition in assay [1] was 16.5%; in assay [2], -23.8%; in assay [3], -12.4%; in assay [4], -7.25%; in assay [5] it was 10.4%; in assay [6] it was -39.2%.

Regarding `O=C(NCCCN1CCN(CCCNC(=O)Nc2ccc(Br)cc2)CC1)Nc1ccc(Br)cc1`, the growth inhibition is 27.7% in assay [1]; 10.8% in assay [2]; 38.4% in assay [3]; 12.2% in assay [4]; -1.5% in assay [5]; 23.4% in assay [6].

For `CC(=O)OCC(OC(C)=O)C(OC(C)=O)C(OC(C)=O)C(S)S` (configuration not stated), the growth inhibition is 5.2% in assay [1]; 50.1% in assay [2]; 30.1% in assay [3]; -4.2% in assay [4]; 29.9% in assay [5]; 28.9% in assay [6].

`O=C1c2ccccc2C(=O)N1Nc1ccccc1`: the growth inhibition was 6.6% in assay [1]; 3.2% in assay [2]; 7.45% in assay [3]; -8.1% in assay [4]; 3.1% in assay [5]; 16.5% in assay [6].

Take `O=C(Nc1nccs1)Nc1ccc(Cl)cc1[N+](=O)[O-]`: the growth inhibition in assay [1] is 0.1%; in assay [2], 33.6%; in assay [3], 34.6%; in assay [4], -6.95%; in assay [5] it was 24.8%; in assay [6], 34.4%.

For `CSCCC(C(=O)O)N(C)C` (configuration not stated), the growth inhibition in assay [1] is -4.3%; in assay [2], -21.3%; in assay [3], -17.3%; in assay [4], -2.9%; in assay [5], -19.6%; in assay [6] it was -18%.

For the molecule `Cn1c(=O)c(Br)c(C=O)n(CCO[N+](=O)[O-])c1=O`, the growth inhibition in assay [1] was -8.25%; in assay [2], 32%; in assay [3], 3.85%; in assay [4] it was 15.6%; in assay [5], 38.6%; in assay [6] it was -27.6%.

Turning to `NC(=O)N/N=C(\CCC(=O)N(Cc1ccccc1)Cc1ccccc1)CC(=O)c1ccc(F)cc1`, the growth inhibition in assay [1] is -1.5%; in assay [2], 10.8%; in assay [3] it was -30.9%; in assay [4], 18.8%; in assay [5], -7.9%; in assay [6], -14.9%.

For the molecule `[N-]=[N+]=NCC1OCOC1C1OCOC1CN=[N+]=[N-]` (configuration not stated), the growth inhibition in assay [1] was -6.85%; in assay [2], 10.6%; in assay [3] it was -4.05%; in assay [4], -33.7%; in assay [5], 4.2%; in assay [6] it was -3.5%.

As for `N#CC(/C(=N\NC(=O)c1ccncc1)C(=O)Nc1ccc([N+](=O)[O-])cc1[N+](=O)[O-])c1nc(-c2ccc(Br)cc2)cs1` (configuration not stated), the growth inhibition in assay [1] is 0.25%; in assay [2] it was -3.75%; in assay [3], -15.1%; in assay [4], 7.6%; in assay [5] it was 12.9%; in assay [6], -7.85%.

For the molecule `OCN(CO)c1ccc2c(c1)Cc1cc(Cl)ccc1-2`, the growth inhibition was 0.35% in assay [1]; -24.1% in assay [2]; -2.2% in assay [3]; 22.4% in assay [4]; 13.1% in assay [5]; 12.7% in assay [6].

For `CC1CC(C)CN(S(=O)(=O)c2cc(Cl)c(Oc3ccc([N+](=O)[O-])cc3Cl)c(Cl)c2)C1` (configuration not stated), the growth inhibition in assay [1] was 7.8%; in assay [2], -28.3%; in assay [3], 3.75%; in assay [4] it was 34.4%; in assay [5], -11.3%; in assay [6], -2.45%.

As to `CCOC(=O)c1c(C)n2c3c(cccc13)CCC2`, the growth inhibition in assay [1] was 23.4%; in assay [2], 16.9%; in assay [3], 3.05%; in assay [4] it was 61.6%; in assay [5], 8.6%; in assay [6], 12.8%.

Take `O=C(O)c1nc2nc(Cl)c(Cl)nc2[nH]1`: the growth inhibition in assay [1] is -22.7%; in assay [2], -30.4%; in assay [3], -19.7%; in assay [4], 21.9%; in assay [5], -37.8%; in assay [6], 9.4%.

As for `CCCCN(CCCC)CC(O)C=O` (configuration not stated), the growth inhibition in assay [1] is -7.95%; in assay [2], -3.95%; in assay [3] it was -0.5%; in assay [4] it was -4.85%; in assay [5] it was -8.4%; in assay [6], 2.95%.

Consider `CC1=C(CCC(C)N)C(C)(C)CCC1` (configuration not stated), for which the growth inhibition was 29% in assay [1]; 14.7% in assay [2]; 28% in assay [3]; 7.75% in assay [4]; 11.4% in assay [5]; 12.8% in assay [6].

For the molecule `CCOC(=O)c1nc(C)oc1C(=O)OCC`, the growth inhibition in assay [1] is 0.85%; in assay [2], -12.9%; in assay [3], -14.6%; in assay [4], -13.9%; in assay [5] it was -7.3%; in assay [6] it was -3.85%.

Turning to `CC1CCN(C(=S)[S-])CC1.CC1CCN(C(=S)[S-])CC1.[Zn]`, the growth inhibition in assay [1] is 58.9%; in assay [2] it was 9.05%; in assay [3] it was 54.2%; in assay [4] it was 34.2%; in assay [5] it was 5.85%; in assay [6], 32.9%.

On to `CCN(CCC#N)c1cccc(C)c1`, for which the growth inhibition in assay [1] is -12.2%; in assay [2], 1.6%; in assay [3], -5.75%; in assay [4] it was 9.8%; in assay [5], -16.8%; in assay [6], -7.55%.

Consider `CCCC1OCC=CCO1`, for which the growth inhibition was 3.75% in assay [1]; -23.6% in assay [2]; -21.1% in assay [3]; -1.45% in assay [4]; -33.5% in assay [5]; 20.4% in assay [6].

On to `COc1ccc(C(=O)/C=C/c2ccc(OC)c(OC)c2OC)c(O)c1`, for which the growth inhibition was 17.6% in assay [1]; 1.4% in assay [2]; -8.55% in assay [3]; -18.5% in assay [4]; 16.6% in assay [5]; 14.7% in assay [6].

Take `OCCCCCOCc1ccccc1`: the growth inhibition in assay [1] was 18.9%; in assay [2] it was 3.6%; in assay [3], 42.1%; in assay [4] it was 42.8%; in assay [5] it was -8.65%; in assay [6], 23.3%.

Turning to `FC(F)(F)C(F)(F)c1nc(C(F)(F)C(F)(F)C(F)(F)c2noc(C(F)(F)C(F)(F)F)n2)no1`, the growth inhibition in assay [1] was 8.5%; in assay [2] it was 16.9%; in assay [3], 15%; in assay [4], -31.3%; in assay [5], -3%; in assay [6], -6.3%.
